Assay results as given in PubChem BioAssay (NCATS).
Results filed as inconclusive are left out. Activity calls are given as the source filed them. Unless noted, calls follow the shape of the dose curve; as a rule, active = well fitted curve in the direction sought with a large enough effect; inconclusive = small, poorly fitted or top-dose-only effect, or another doubt; inactive = no such curve, though single readings can be large; an effect the other way counts as inactive or inconclusive.

How the values were obtained:
[1] = target: DNA repair nuclease/redox regulator APEX1 (Homo sapiens) (UniProt P27695); experiment: qHTS Validation Assay for Inhibitors of the Human Apurinic/apyrimidinic Endonuclease 1 (APE1) (AID 1705;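 also: TAMRA fluorescence gain over two minutes as APE1 cuts a quenched THF abasic duplex; series mostly up to about 57 µM; % is scaled to controls: 0 for no effect and ±100 for the full control effect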)
Sequence of DNA repair nuclease/redox regulator APEX1 (Homo sapiens) (P27695 whole entry, looked up): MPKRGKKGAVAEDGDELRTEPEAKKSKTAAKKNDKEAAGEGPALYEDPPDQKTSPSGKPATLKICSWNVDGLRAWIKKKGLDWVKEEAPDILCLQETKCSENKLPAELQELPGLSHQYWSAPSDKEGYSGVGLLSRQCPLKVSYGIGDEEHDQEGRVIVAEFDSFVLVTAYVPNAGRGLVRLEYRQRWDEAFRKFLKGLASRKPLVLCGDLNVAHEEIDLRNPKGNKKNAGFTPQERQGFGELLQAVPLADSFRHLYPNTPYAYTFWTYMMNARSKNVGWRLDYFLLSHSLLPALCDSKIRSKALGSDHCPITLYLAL
Outline: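 Activity read as rising fluorescence (598 nm emission, 525 nm excitation) from incision of a TAMRA/BHQ-2 duplex carrying a THF abasic site (50 nM). Compound and enzyme sat 15 min at RT before substrate start; signal change between first and third 60-s reads.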

[2] = target: Endonuclease 4 (Escherichia coli (strain K12)) (UniProt P0A6C1); experiment: Counterscreen for APE1 Inhibitors: qHTS Validation Assay for Inhibitors of Endonuclease IV (AID 1708); also: % is scaled to controls: 0 for no effect and ±100 for the full control effect
Outline: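 Incision of a double-stranded 50 nM TAMRA/BHQ-2 abasic substrate was followed kinetically (525/598 nm, reads every 60 s) after 15 min enzyme–compound preincubation with 2 nM EndoIV in pH 7.5 Tris buffer with MgCl2, DTT and Tween-20; concentration-response format.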

[3] = qHTS for differential inhibitors of proliferation of Plasmodium falciparum line 3D7 (AID 1876);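 also: parasite growth measured after three days of culture; 0% = vehicle wells and -100% = reference inhibitor wells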
[4] = qHTS for differential inhibitors of proliferation of Plasmodium falciparum line W2 (AID 1883); conditions: Potency: Plasmodium falciparum W2 proliferation inhibition;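 also: parasites grown with compound for 72 h before lysis and staining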; also: potency is read from the fitted curve at half-maximal effect
[5] = target: ATP-dependent DNA helicase Q1 (Homo sapiens) (UniProt P46063); experiment: qHTS Validation Assay for Inhibitors of RecQ-Like Dna Helicase 1 (RECQ1) (AID 2353);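 also: plate controls were DMSO vehicle for no effect and enzyme-free control for full effect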
Sequence of ATP-dependent DNA helicase Q1 (Homo sapiens) (P46063 whole entry, looked up): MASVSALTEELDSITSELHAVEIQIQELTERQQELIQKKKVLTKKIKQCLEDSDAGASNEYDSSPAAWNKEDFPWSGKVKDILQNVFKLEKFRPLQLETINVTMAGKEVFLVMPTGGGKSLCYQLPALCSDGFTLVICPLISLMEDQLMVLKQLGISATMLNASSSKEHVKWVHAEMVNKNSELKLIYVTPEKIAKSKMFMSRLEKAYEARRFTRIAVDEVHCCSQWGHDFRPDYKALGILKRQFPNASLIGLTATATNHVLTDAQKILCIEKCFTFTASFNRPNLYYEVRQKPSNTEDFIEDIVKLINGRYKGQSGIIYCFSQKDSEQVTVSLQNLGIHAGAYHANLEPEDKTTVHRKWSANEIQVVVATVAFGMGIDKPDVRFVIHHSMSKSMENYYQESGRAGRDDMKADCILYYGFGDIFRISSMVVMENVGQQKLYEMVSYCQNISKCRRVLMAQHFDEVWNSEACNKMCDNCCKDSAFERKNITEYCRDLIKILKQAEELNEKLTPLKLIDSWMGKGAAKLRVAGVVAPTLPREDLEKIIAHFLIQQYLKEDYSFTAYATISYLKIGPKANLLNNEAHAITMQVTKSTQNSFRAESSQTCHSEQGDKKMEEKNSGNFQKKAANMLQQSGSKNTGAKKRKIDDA
Outline: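 RECQ1T1 50 nM; forked duplex (20 bp + 30-nt ss tails) 200 nM, ATP 2 mM final; pH 8.0, 2 mM MgCl2, 2.5 ug/ml poly(dI-dC); 15 min compound preincubation; discontinuous kinetic read over 2 h at RT.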

[6] = target: RecQ-like DNA helicase BLM (Homo sapiens) (UniProt P54132); experiment: qHTS Validation Assay for Inhibitors of Bloom's syndrome helicase (BLM) (AID 2364);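 also: plate controls were DMSO vehicle for no effect and enzyme-free control for full effect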
Sequence of RecQ-like DNA helicase BLM (Homo sapiens) (P54132 whole entry, looked up): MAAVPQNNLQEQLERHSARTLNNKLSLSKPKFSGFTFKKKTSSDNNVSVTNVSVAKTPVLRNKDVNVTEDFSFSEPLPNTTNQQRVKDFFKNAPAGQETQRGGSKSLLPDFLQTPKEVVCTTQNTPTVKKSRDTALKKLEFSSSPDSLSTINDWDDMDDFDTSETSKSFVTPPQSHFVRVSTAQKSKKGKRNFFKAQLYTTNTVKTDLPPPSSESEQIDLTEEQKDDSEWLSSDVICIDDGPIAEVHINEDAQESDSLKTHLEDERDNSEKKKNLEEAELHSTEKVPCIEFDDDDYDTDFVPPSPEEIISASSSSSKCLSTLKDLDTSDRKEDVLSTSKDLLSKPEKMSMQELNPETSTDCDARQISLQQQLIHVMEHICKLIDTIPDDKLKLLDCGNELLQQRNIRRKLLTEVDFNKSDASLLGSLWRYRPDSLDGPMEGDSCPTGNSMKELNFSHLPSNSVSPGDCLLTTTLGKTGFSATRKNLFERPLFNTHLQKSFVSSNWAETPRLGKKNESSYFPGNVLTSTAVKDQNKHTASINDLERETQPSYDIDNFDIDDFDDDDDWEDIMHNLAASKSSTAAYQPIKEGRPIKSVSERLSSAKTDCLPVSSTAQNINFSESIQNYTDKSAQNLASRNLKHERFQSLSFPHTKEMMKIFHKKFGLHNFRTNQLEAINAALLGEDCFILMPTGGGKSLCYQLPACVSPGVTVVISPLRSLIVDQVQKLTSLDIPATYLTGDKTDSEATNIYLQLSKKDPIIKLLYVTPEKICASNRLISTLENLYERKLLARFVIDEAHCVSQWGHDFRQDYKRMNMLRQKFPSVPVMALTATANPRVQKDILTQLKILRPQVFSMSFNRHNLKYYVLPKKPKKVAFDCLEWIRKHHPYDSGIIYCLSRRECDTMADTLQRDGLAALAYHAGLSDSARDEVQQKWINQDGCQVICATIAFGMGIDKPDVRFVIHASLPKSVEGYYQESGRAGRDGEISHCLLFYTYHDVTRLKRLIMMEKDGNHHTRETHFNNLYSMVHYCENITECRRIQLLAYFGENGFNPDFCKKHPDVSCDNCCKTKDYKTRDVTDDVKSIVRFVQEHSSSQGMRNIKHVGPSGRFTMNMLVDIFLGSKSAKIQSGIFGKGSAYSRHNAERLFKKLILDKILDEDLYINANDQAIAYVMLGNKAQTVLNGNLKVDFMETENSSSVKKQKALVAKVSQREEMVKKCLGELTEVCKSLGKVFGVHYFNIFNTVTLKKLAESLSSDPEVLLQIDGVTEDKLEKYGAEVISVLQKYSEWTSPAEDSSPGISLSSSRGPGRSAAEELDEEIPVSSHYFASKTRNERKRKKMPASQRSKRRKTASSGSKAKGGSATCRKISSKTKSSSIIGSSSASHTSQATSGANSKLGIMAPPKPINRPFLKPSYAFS
Outline: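 Forked 20-bp duplex substrate (200 nM, TAMRA/BHQ-2) plus 2 mM ATP added after 15 min compound preincubation with 50 nM enzyme, pH 8.0, poly(dI-dC) 2.5 ug/ml. Strand separation followed by fluorescence (525/598 nm) over 2 h, normalized to enzyme-free and DMSO controls.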

[7] = Validation screen for inhibitors of Lassa infection (AID 463096; calls by dose curve; also: % is scaled to controls: 0 for no effect and ±100 for the full control effect)
[8] = Validation screen for small molecules that induce DNA re-replication in MCF 10A normal breast cells (AID 463097); also: 0% is about no effect; nearly all actives have a fitted effect of over 60% in size
Outline: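 Read-out is Hoechst total nuclear intensity by fluorescence scanning imager, flagging increased high-DNA-content nuclei. Compounds were incubated with MCF 10A cells for 48 hr (37 C, 5% CO2) before 40 min staining.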

[9] = Quantitative high throughput screen for delayed death inhibitors of the malarial parasite plastid, 96 hour incubation (AID 488745); also: series mostly up to about 29 µM; % is scaled to controls: 0 for no effect and ±100 for the full control effect; nearly all actives have a fitted effect of over 70% in size
Outline: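 Decreased firefly luciferase luminescence indicates inhibited growth of reporter-integrated P. falciparum after two generations (96 h, 37 C, 5% CO2). Infected erythrocytes at 0.1% parasitemia, 2% hematocrit, in Albumax-supplemented RPMI 1640.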

[10] = target: M-phase phosphoprotein 8 (Homo sapiens) (UniProt Q99549); experiment: qHTS Validation Assay for Inhibitors for MPP8 Chromodomain Interactions with Methylated Histone Tails (AID 488949);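 also: AlphaScreen signal from MPP8 chromodomain bound to biotinylated H3K9me3 peptide; top concentration of the series differs between compounds; % is scaled to controls: 0 for no effect and ±100 for the full control effect; nearly all actives have a fitted effect of over 55% in size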
Sequence of M-phase phosphoprotein 8 (Homo sapiens) (Q99549 whole entry, looked up): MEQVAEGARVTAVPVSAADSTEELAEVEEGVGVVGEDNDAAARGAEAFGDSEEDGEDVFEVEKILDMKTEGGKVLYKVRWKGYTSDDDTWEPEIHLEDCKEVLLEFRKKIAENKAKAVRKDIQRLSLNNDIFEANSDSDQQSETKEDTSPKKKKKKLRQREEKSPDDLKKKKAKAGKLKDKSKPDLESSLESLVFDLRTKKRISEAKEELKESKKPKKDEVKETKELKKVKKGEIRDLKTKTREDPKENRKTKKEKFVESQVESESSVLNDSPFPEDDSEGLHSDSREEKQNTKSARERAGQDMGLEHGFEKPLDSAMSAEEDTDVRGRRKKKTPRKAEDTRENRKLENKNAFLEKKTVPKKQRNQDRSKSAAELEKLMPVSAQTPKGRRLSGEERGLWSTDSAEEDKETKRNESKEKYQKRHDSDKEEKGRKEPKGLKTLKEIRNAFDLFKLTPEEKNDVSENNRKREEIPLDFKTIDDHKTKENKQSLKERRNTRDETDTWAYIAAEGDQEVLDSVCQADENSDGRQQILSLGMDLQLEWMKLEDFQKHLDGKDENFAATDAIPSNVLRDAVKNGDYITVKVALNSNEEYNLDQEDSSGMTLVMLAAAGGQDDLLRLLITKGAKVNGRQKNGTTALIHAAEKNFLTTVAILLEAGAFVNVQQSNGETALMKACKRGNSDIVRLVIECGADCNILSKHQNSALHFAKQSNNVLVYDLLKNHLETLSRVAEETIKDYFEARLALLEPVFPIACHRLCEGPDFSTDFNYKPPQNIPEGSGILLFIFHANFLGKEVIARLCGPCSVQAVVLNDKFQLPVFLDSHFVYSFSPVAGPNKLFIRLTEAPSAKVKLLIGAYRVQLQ
Outline: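 AlphaScreen proximity signal from streptavidin donor and Ni-chelate acceptor beads (10 ug/mL each) reported binding of MPP8 to trimethyl-K9 H3(1-18) peptide, both at 50 nM. The complex formed 30 min before a 30 min compound exposure at room temperature, in PBS pH 7.4.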

[11] = target: Thyrotropin receptor (Homo sapiens) (UniProt P16473); experiment: qHTS Assay for Antagonists of the Thyroid Stimulating Hormone Receptor (AID 488980); also: series mostly up to about 58 µM; 0% is about no effect
Sequence of Thyrotropin receptor (Homo sapiens) (P16473 whole entry, looked up): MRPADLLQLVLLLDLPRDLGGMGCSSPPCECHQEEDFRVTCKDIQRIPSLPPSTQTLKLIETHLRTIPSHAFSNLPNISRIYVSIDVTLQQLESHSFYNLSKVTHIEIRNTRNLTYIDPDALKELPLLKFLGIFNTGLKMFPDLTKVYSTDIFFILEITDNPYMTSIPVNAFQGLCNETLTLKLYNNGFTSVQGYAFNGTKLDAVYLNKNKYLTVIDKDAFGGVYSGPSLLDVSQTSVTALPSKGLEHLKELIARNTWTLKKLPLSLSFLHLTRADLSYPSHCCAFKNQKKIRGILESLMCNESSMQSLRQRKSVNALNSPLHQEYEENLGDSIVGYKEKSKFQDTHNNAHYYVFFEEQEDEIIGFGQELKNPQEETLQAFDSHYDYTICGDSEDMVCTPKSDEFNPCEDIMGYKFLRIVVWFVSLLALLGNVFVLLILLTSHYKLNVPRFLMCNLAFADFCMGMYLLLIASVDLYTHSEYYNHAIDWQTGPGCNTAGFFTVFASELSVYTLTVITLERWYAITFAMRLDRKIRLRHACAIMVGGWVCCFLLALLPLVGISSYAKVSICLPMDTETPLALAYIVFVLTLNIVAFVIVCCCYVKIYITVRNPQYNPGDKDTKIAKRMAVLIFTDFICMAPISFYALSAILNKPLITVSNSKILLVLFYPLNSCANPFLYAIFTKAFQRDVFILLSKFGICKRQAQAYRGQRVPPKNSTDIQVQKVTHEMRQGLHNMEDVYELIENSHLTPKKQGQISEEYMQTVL
Outline: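 Inhibition of cAMP raised by EC80 TSH (4 nM final) was read by HTRF, with lysate cAMP competing against cAMP-d2 for cryptate antibody after 30 min at room temperature. The cells were transfected HEK293 held in phosphodiesterase inhibitor RO 20-1724 at 70 uM.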

[12] = target: Galactokinase (Homo sapiens) (UniProt P51570); experiment: qHTS Validation Assay for Inhibitors of Human Galactokinase (GALK) (AID 493189); also: 0% is about no effect
Sequence of Galactokinase (Homo sapiens) (P51570 whole entry, looked up): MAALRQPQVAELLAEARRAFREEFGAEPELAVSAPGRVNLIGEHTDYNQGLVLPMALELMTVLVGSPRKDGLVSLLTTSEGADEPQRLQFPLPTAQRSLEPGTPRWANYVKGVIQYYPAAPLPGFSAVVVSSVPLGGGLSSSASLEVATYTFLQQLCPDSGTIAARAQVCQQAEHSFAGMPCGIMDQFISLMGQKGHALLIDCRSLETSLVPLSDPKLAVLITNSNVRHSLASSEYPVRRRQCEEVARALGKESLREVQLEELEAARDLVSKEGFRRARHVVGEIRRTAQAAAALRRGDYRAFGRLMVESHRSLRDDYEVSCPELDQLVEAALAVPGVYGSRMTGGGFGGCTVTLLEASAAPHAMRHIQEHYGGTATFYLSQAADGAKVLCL
Outline: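 Inhibition was measured as remaining ATP, detected by luciferase luminescence after a 1 h room-temperature reaction. Final conditions: 5 nM GALK, 100 uM galactose, 35 uM ATP, pH 8.0 HEPES buffer.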

[13] = Validation screen for small molecules that induce DNA re-replication in SW480 colon adenocarcinoma cells (AID 504364); also: 0% is about no effect
Outline: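 Image-based DNA content read-out: Hoechst stain 40 min, total nuclear fluorescence intensity (ex 405 nm, em 500-530 nm) after 48 h compound exposure of 250 SW480 cells/well at 37 C, 5% CO2, versus DMSO vehicle.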

[14] = qHTS for differential inhibitors of proliferation of Plasmodium falciparum line 7G8 (AID 1815);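 also: parasite growth measured after three days of incubation; plate controls were vehicle wells for no effect and reference inhibitor wells for full effect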
[15] = qHTS for differential inhibitors of proliferation of Plasmodium falciparum line GB4 (AID 1816); conditions: Potency: Plasmodium falciparum GB4 proliferation inhibition;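 also: parasite growth measured after 72 h incubation; 0% = vehicle DMSO and -100% = reference inhibitor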
[16] = qHTS for differential inhibitors of proliferation of Plasmodium falciparum line D10 (AID 1877);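 also: parasites grown with compound for 72 h before DNA staining; plate controls were vehicle wells for no effect and reference inhibitor wells for full effect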
[17] = qHTS for differential inhibitors of proliferation of Plasmodium falciparum line HB3 (AID 1886); conditions: Potency: Plasmodium falciparum HB3 proliferation inhibition;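 also: parasites grown with compound for 72 h before SYBR Green readout; plate controls were vehicle for no effect and reference inhibitor for full effect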
[18] = qHTS Assay for Modulators of Human Peripheral Myelin Protein 22 (PMP22) Expression/Activity (AID 1967; active = well fitted curve in the direction sought with a large enough effect in the signal ratio; the % refers to the signal ratio;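 also: 0% = untreated cells and 100% end not stated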)
Outline: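 Readout is the corrected green/red luminescence ratio after 24 h compound exposure, normalised to untreated cells (0%). Engineered MSC80 mouse Schwann cells express green luciferase from the mouse Pmp22 promoter and red luciferase from EF-alpha as internal control.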

[19] = target: Thyrotropin-releasing hormone receptor (Homo sapiens) (UniProt P34981); experiment: qHTS for Small Molecule Agonists and Allosteric Enhancers of Human TRH Receptor: Validation Screen for Agonists (AID 493127;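 active = calcium activation more than 3 SD above the typical response in the agonist read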;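 also: intracellular calcium rise by fluo-8 fluorescence before TRH EC20 addition; 0% is about no effect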); conditions: TRH receptor agonist cell assay; at 2 µM; active compounds read high
Sequence of Thyrotropin-releasing hormone receptor (Homo sapiens) (P34981 whole entry, looked up): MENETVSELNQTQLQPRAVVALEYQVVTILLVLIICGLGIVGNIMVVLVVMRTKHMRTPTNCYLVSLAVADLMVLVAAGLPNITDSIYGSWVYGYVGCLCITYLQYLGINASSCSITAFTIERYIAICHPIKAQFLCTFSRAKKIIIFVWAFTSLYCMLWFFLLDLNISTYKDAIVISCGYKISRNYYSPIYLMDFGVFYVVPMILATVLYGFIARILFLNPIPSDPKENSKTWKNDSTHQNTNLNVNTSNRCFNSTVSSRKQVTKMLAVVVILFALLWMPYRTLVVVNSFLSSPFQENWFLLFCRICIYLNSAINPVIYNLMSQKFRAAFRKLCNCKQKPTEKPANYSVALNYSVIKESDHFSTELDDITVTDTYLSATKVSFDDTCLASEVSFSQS
Outline: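 Compound-evoked intracellular calcium release in fluo-8-loaded TRHR cells, read kinetically on FDSS (Ex 480/Em 530, 1 s/cycle) after 23 nL pintool transfer. Agonist phase preceded 10 nM TRH EC20 addition.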

[20] = target: Voltage-gated inwardly rectifying potassium channel KCNH2 (Homo sapiens) (UniProt Q12809); experiment: qHTS Assay for Small Molecule Inhibitors of the Human hERG Channel Activity (AID 588834);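 also: top concentration of the series differs between compounds; % is scaled to controls: 0 for no effect and ±100 for the full control effect; lower thallium flux fluorescence means stronger hERG block; nearly all actives have a fitted effect of over 50% in size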
Outline: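 hERG block measured as reduced thallium-dye (FluxOR) fluorescence after stimulation buffer addition, read over 2 min. Cells were hERG-BacMam-transduced U2OS exposed to compound ~10 min […]; concentration-response fitted with Hill equation for AC50.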

[21] = NCATS anti-infectives library activity on HEK293 viability as a counter-qHTS vs the C. elegans viability qHTS (AID 1745854); also: % is scaled to controls: 0 for no effect and ±100 for the full control effect
Outline: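 Cytotoxicity counter-screen to a worm viability qHTS: CellTiter-Glo luminescence read 10 min after reagent addition. Compounds (final up to 41.7 uM, a 1:5 dilution series) incubated 24 hr at 37C with 1,500 HEK293 cells per well; digitonin control.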

[22] = target: Transient receptor potential cation channel subfamily V member 1 (Homo sapiens) (UniProt Q8NER1); experiment: HTS Assay for Compounds that Act as Enhancers of the Vanilloid Receptor 1 (AID 488979); also: 0% is about no effect
Outline: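 Calcium influx kinetics via Fluo-8 (480/520 nm) in TRPV1-expressing cells, 2000/well cultured overnight at 35.5C. Compound-alone read 3 min (agonist phase), followed by EC20 capsaicin challenge for 2 min (enhancer phase).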

C[C@]12CC[C@@H](O)CC1CCC1C2CC[C@]2(C)C(=O)CC[C@@H]12 (some centres undefined)
active: Potency [4] 10 µM
inactive: Potency [1] | Potency [2] | Potency [3] | outcome [5] | outcome [6] | Potency [7] | Potency [8] | Potency [9] | Potency [10] | outcome [11] | outcome [12] | outcome [13]

C[C@]12CC[C@H]3[C@@H](CCC4C[C@H](O)CC[C@@]43C)[C@@H]1CC[C@@H]2O (some centres undefined)
inactive: Potency [1] | Potency [2] | Potency [14] | Potency [15] | Potency [3] | Potency [16] | Potency [4] | Potency [17] | outcome [18] | outcome [5] | outcome [6] | Potency [7] | Potency [8] | Potency [9] | Potency [10] | outcome [11] | activation [19] 1.31% | outcome [12] | outcome [13] | Potency [20]

CCCC(=O)O[C@H]1CN2CC[C@H](O)[C@@H]2[C@@H](O)[C@@H]1O
inactive: Potency [21]

NC(Cn1ccc(=O)[nH]c1=O)C(=O)O (centres undefined)
inactive: Potency [1] | Potency [2] | Potency [14] | Potency [15] | Potency [3] | Potency [16] | Potency [4] | Potency [17] | outcome [18] | outcome [5] | Potency [7] | Potency [8] | Potency [9] | Potency [10] | outcome [22] | outcome [11] | activation [19] 0.375% | outcome [12] | outcome [13] | Potency [20]
